In all, about 1,000 compounds went through this assay and about 700 (70%) were called active. No stated cut-off is given here; in the data, active means inhibition above about 50%; inactive means the rest. So high a share suggests a set chosen from earlier hits. A selection follows.

A short description of this assay: CASP1-PYCARD signaling inhibition in yeast, confirmatory test, counterassay for NLRP3 inhibitor program, one-dose (AID 488784). As to conditions: yeast expressing Caspase-1-ASC, luminescence counter screen; at 10 µM; hits give high values.
In the case of `O=C1/C(=C\c2ccc3c(c2)OCO3)N2CCC1CC2`, the inhibition was 60.4% (active).

Turning to `Cc1ccc(-c2nc3ccccc3c(=O)n2-c2ccc(Br)cn2)cc1`, the inhibition is 44% (inactive).

`CCCCCCCCCCCCn1ccc(=N)cc1`: the inhibition was 59% (active).

Regarding `Cc1cc2ccccn2c1C(C[N+](=O)[O-])c1c(F)cccc1Cl` (centres undefined), the inhibition was 12.2% (inactive).

As a reminder, the inhibition is how much of the control response was suppressed.

Values taken from PubChem BioAssay AID488784 (Sanford-Burnham Center for Chemical Genomics, 2010).
